Compound activity from PubChem BioAssay.
An excerpt weighted towards active compounds, which were near 0.7% of everything screened.
VHR inh abs: DUSP3 (human) phosphatase inhibition. P51452. recombinant VHR phosphatase, pNPP absorbance. inhibition, % at 13.3 µM. 0.52% of 290,000 active. AID 1654; in the data active = inhibition above about 50%
Target sequence (P51452 whole entry, looked up): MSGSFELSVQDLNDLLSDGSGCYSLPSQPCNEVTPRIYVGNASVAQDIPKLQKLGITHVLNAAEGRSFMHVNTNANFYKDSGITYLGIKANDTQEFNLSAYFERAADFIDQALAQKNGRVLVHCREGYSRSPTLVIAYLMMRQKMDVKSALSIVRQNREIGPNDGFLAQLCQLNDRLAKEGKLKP
SARS 3CLpro inh: SARS-CoV 3CLpro protease inhibition; P0C6X7; recombinant SARS-CoV 3CLpro, quenched FRET peptide cleavage; inhibition, % at 6 µM; 0.14% of 290,000 active; AID 1706; in the data active = inhibition above about 12%
FadD28 binding: blocks FadD28 binding to the bisubstrate probe | fluorescence polarization | inhibition, % at 12.5 µM | 0.22% of 360,000 active | AID 588549; in the data active = inhibition above about 8.5%, passing the limit was not always enough
Mtb hypoxia inh: Mtb hypoxia fluorescent reporter inhibition. M. tuberculosis hypoxia-regulated fluorescent reporter, fluorescence. fluorescence inhibition, % (no concentration beside the values). 0.1% of 300,000 active. AID 1159583; in the data active = fluorescence inhibition mostly above about 23%, no sharp cut-off; inactive = mostly below about 17%
Mtb BioA inh: BioA (M. tuberculosis) enzyme inhibition; purified M. tuberculosis BioA enzyme, plate reader; inhibition, % at 9.99 µM; 0.096% of 360,000 active; AID 602481; in the data active = inhibition above about 40%
Hits are given with their value; 0 = inactive; - = no result shown.

SMILES	VHR inh abs	SARS 3CLpro inh	FadD28 binding	Mtb hypoxia inh	Mtb BioA inh
CNC(=O)C[C@@H]1CC[C@H]2[C@@H](COC[C@H](O)CN2C(=O)Nc2cccc(OC)c2)O1	-	-	-	-	0
O=C1CN(C(=O)COC(=O)c2ccc(Br)o2)c2ccccc2N1	-	-	0	26	0
CS(=O)(=O)N(CC(=O)NCC1CCCO1)c1cccc([N+](=O)[O-])c1 (centres undefined)	56	0	0	0	-
O=C1NC(=S)S/C1=C\C=C\c1ccc([N+](=O)[O-])o1	0	0	13.8	-	0
CN(C)CCCNC(=O)/C(=C\c1ccc(-c2cccc([N+](=O)[O-])c2)o1)NC(=O)c1ccccc1	0	0	0	0	-
N=c1c2c(ncn1CCN1CCOCC1)Oc1ccc3ccccc3c1C2c1ccccc1 (centres undefined)	55	0	0	0	-
C#C[C@]1(OC(C)=O)CCC2C3CCC4=CC(=O)CCC4C3CC[C@@]21C (some centres undefined)	-	-	-	0	-
COC(=O)c1ccccc1-c1c2ccc(=N)cc-2oc2cc(N)ccc12	-	-	129	-	0
Cc1cc(=O)[nH]c(N=C(N)Nc2ccc(Oc3ccccc3)cc2)n1	-	-	-	0	-
O=C(N/N=C1\CCCc2ccccc21)c1cccc(Br)c1	0	0	0	-	0
Cc1cc2ncn(/N=C/c3ccc([N+](=O)[O-])o3)c2cc1C	52	0	0	-	0
CSc1ccc(C(=O)C2CCCN(Cc3cccnc3)C2)cc1 (centres undefined)	58	0	0	-	-
Cc1cc(C)cc(N(C(=O)CNC(=O)c2cccs2)C(C(=O)NC2CCCC2)c2cccnc2)c1 (centres undefined)	0	0	0	0	0
COC(=O)NN=C/C=C/c1ccc2c(c1)OCO2	-	-	-	0	-
N#Cc1c2ccccc2nc2ccccc12	0	0	0	61.5	0
O=Cc1coc2ccc3ccccc3c2c1=O	56	0	0	0	0
N[C@@]1(C(=O)O)CCC(C(=O)O)C1 (some centres undefined)	-	-	-	0	-
Cc1cc(NS(=O)(=O)c2ccc(Nc3nc(-c4sc(N)nc4C)cs3)cc2)no1	0	0	55	-	0
CCOC(=O)c1ccc(NC(=O)Cn2ncc(Cl)c(Cl)c2=O)cc1	0	0	0	36	-
CC1CCC2C(C)C(=O)OC3OC4(C)CCC1C32OO4 (centres undefined)	-	0	0	81.4	0
Cc1cccc(NC(=O)N2CCCC2)c1	51.7	0	0	0	-
CC(C)(C)c1ccc(-n2ncc3c2CCCC3NC(=O)c2ccncc2)cc1 (centres undefined)	0	0	0	0	0
CCOC(=O)c1c(S(=O)(=O)Nc2ccc(C)cn2)c(C)n(C)c1C	51	0	0	0	0
COc1ccc(Nc2nc(-c3sc(C)nc3C)cs2)cc1	0	0	0	0	0
O=C(O)C1CC(=O)N(c2ccc(F)cc2)C1 (centres undefined)	0	0	0	0	0
SMILES	VHR inh abs	SARS 3CLpro inh	FadD28 binding	Mtb hypoxia inh	Mtb BioA inh
COc1ccc(-c2sc3ccccc3c2-c2ccc(OCCN(C)C)cc2)cc1	-	-	0	47	0
CC(C)(Cc1ccccc1)[N+]([O-])=Cc1ccc(C(F)(F)F)cc1	-	-	-	0	-
COCCCNc1nc2c(c(=O)n(Cc3ccc(F)cc3)c(=O)n2C)n1C	-	0	0	0	0
COc1cccc(NC(=O)Nc2nc(SC(C)(C)C)ns2)c1	0	0	21	0	0
COC(=O)CC1C(=O)NCCN1C(=O)c1ccc(S(=O)(=O)N2CCOCC2)cc1 (centres undefined)	0	0	14	-	0
COc1cc(/C=C/c2nc3ccccc3c(=O)[nH]2)cc(Cl)c1O	58	0	0	0	0
CC(C)CC(C(=O)NC1CCCCC1)N(Cc1ccccc1)C(=O)c1snc(C(N)=O)c1N (centres undefined)	58.5	0	0	0	-
O=[N+]([O-])c1ccc(C=NNc2nc(N3CCCCCC3)nc(N3CCCCCC3)n2)o1	-	-	-	0	-
CC(C)CC(CO)N1CCN(CCc2ccccc2)CCC1=O (centres undefined)	-	-	-	0	-
Cc1[nH]c2ccc(C(=O)NCCN3CCCCCC3)cc2c1C	0	0	0	0	0
Cc1cc(=O)[nH]c(CN2CCC(c3ccccc3)CC2)n1	0	0	0	0	-
O=C1CN(C(=O)CNCc2ccccc2)c2ccccc2N1	52	0	0	0	0
CN=c1scc(C)n1N=Cc1ccc(O)c(O)c1O	-	-	-	0	-
